Screening data deposited in PubChem BioAssay by several laboratories.
tim10-1 inh – tim10-1 yeast growth inhibition. S. cerevisiae tim10-1 ts strain growth, BacTiter-Glo, 24 h. inhibition, % at 20 µM. hit rate 2.2% among 330,000;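 active = inhibition of at least 40%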;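 note: mutant grown at 25 °C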
TIM10 inh – inhibits growth of TIM10 yeast strain; hit rate 1.4% among 330,000; inhibition, % at 10 µM; S. cerevisiae TIM10 strain growth, BacTiter-Glo luminescence, 24 h;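 active = inhibition of 40% or more at the single tested concentration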;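 note: wild-type TIM10 isogenic control strain grown at permissive 25 °C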
SKKanGAS inh – blocks kanamycin growth of S. pyogenes SKKanGAS strain. hit rate 1.3% among 300,000. inhibition, % at 7.5 µM. BacTiter-Glo, 6 h;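 active = mean replicate score, as percent of positive control median, at least 50; inconclusive = mean below 50 but one replicate at or above 50; inactive = mean and every replicate below 50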;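 note: strain carries kanamycin resistance gene driven by streptokinase promoter and grows in 40 µg/ml kanamycin; loss of luminescence reflects streptokinase promoter inhibition or plain growth inhibition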
tim23-1 inh – inhibits growth of tim23-1 mutant yeast; hit rate 1.3% among 330,000; inhibition, % at 20 µM; AID 463212; S. cerevisiae tim23-1 growth, BacTiter-Glo luminescence, 24 h;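 active = growth inhibition of the mutant yeast at or above 50%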;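 note: temperature-sensitive mutant grown at 25 °C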
NLRP3 yeast inh – inhibitors of NALP3 inflammasome in yeast; Yeast reconstituted NLRP3/ASC/caspase-1, beta-gal luminescence, 24 h; inhibition, % at 10 µM; hit rate 0.39% among 330,000;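 active = inhibition of 50% or more; inactive = inhibition below 50%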
PfHsp90 yeast 2 – growth inhibition of yeast expressing Plasmodium Hsp90; hit rate 0.32% among 310,000; inhibition, % at 9.4 µM; S. cerevisiae expressing PfHsp90, BacTiter-Glo ATP, 48 h; yeast lacking PDR1 and PDR3 efflux regulators; AID 504621;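 active = every replicate shows inhibition above about 80%, whatever the replicate mean, limit read from the data; inconclusive = mean inhibition reaches the set limit but some replicate falls short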
tim10 confirm – TIM10 yeast growth inhibition, confirmed | hit rate 63% among 4,600 | shares compounds with TIM10 inh | S. cerevisiae tim10 strain growth, BacTiter-Glo luminescence, 24 h | inhibition, % at 10 µM | AID 463215;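 active = inhibition of yeast growth at or above a set limit in either of two replicates at 10 µM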; note: this counterscreen used the strain with wild-type TIM10
Each line names hits and unclear results; the compound was inactive in the other large screens (follow-up assays come after a bar, where shown). The list is not random: actives were taken first. Their share in the collection is about 4.6%.

O=S(=O)(Nc1cccc2c1ccc1cccn12)c1cccs1	TIM10 inh 45 | tim10 confirm inactive
O=C(/C=C/c1ccc(O)c(O)c1)c1ccccc1O	TIM10 inh 42 | tim10 confirm inactive
O=C(c1ccccc1)N1CCCCC(Sc2nnc3ccccn23)C1=O (stereo unspecified)	none
Cc1ccc(CSc2nc3ccccc3c(=O)[nH]2)cc1	none
c1ccc(OCCN2CCN(C(c3ccccc3)c3ccccc3)CC2)cc1	TIM10 inh 42 | tim10 confirm 47
O=C(N/N=C/c1ccncc1)c1cc2c(ccc3ccccc32)o1	TIM10 inh 47 | tim10 confirm 34
O=C(CCC(=O)N1CCOc2ccccc21)Nc1ccccc1Cl	none
Nc1nc2ccccc2n1/N=C/c1ccc(Br)cc1	TIM10 inh 44 | tim10 confirm inactive
CCN1CCN(C(CNS(=O)(=O)c2ccc(Cl)cc2)c2cccnc2)CC1 (stereo unspecified)	none
CC(C)(C)c1ccc(/C=C(\c2nc3ccccc3[nH]2)S(=O)(=O)c2ccccc2)cc1	TIM10 inh 47 | tim10 confirm 33
C#CCOCCOCCOCCNc1nc(N2CCN(C(=O)[C@H](CCCCN)n3cc([C@@H](N)CO)nn3)CC2)nc(N2CCN(C(=O)[C@H](Cc3cc4ccccc4[nH]3)n3cc([C@@H](N)CC(C)C)nn3)CC2)n1	TIM10 inh 94 (no result: PfHsp90 yeast 2) | tim10 confirm inactive
O=S(=O)(c1cccc(-c2nnc(SCc3nc4ccccc4s3)o2)c1)N1CCOCC1	TIM10 inh 43 | tim10 confirm inactive
O=C(NC(=S)N(CCCCO)C1CCCCC1)c1sc2ccccc2c1Cl	TIM10 inh 43, SKKanGAS inh 89 | tim10 confirm inactive
Cc1ccc(C(=O)c2oc3nc(C)cc(C)c3c2N)cc1	none
COc1ccc(OCC(=O)Nc2ccc(S(=O)(=O)N3CCCC3)cc2)cc1	none
CC(C)/C=C(/C(=O)c1ccc(Cl)cc1Cl)n1cncn1	TIM10 inh 42 | tim10 confirm inactive
O=C(NN=C1CCCC1)c1ccccc1[N+](=O)[O-]	none
Cc1cc(C)n2nc(SCC(=O)NC3CCCCC3C)nc2n1 (stereo unspecified)	none (no result: tim10-1 inh, TIM10 inh, tim23-1 inh, NLRP3 yeast inh)
Cc1cccc(N2CCN(C(=O)c3cn4ccccc4n3)CC2C)c1 (stereo unspecified)	none
O=[N+]([O-])c1ccc(N/N=C/c2cccnc2)cc1	TIM10 inh 42 | tim10 confirm inactive
O=C(CN1C(=O)NC2(CCCCCC2)C1=O)c1ccc(F)cc1	none
COc1cc(OC)cc(C(=O)NCc2nc(-c3ccccc3)no2)c1	TIM10 inh 91 | tim10 confirm inactive
O=C(O)/C=C/c1ccc2c(-c3ccccc3)onc2c1	none
COc1ccc(N2CCN(C(=O)c3ccccc3NS(=O)(=O)c3ccc(C)cc3)CC2)cc1	none
C/C(CC(=O)Nc1cccc(C(F)(F)F)c1)=N\NC(=O)c1cnccn1	none
COCCNC(=S)N/N=C(\C)c1ccc2cc(OC)ccc2c1	none
O=C(Nc1ccccc1)c1ccc2c(c1)OCCO2	none
CCCCN1C(=O)C(=O)N(CC(=O)Nc2cc(Cl)ccc2OC)C1=O	none (no result: SKKanGAS inh)
CCn1c(-c2cc(-c3cc(C)ccc3C)nc3ccccc23)n[nH]c1=S	none
CC(=O)C(Sc1nc(NC(C)(C)C)nc(N(C)C)n1)C(C)=O	TIM10 inh 44 | tim10 confirm inactive
CC(NC(=O)C12CC3CC(CC(O)(C3)C1)C2)c1ccccc1 (stereo unspecified)	none
Cc1ccc2nc(-c3ccncc3)c(NC3CCCCC3)n2c1	TIM10 inh 43 | tim10 confirm 42
COc1ccc(CCNCC2C(Oc3ccc(Cl)cc3)C(=O)N2c2ccccc2C)cc1OC (stereo unspecified)	none
O=C1CC(c2ccco2)CC(O)=C1C=Nc1ccccc1-c1ccccc1 (stereo unspecified)	TIM10 inh 41 (no result: PfHsp90 yeast 2) | tim10 confirm inactive
Brc1ccc(C2Nc3cccc4cccc(c34)N2)cc1	none (no result: tim10-1 inh, TIM10 inh, SKKanGAS inh, tim23-1 inh, NLRP3 yeast inh)
O=C(Nc1ccc(N2CCCCC2)c(Cl)c1)c1ccc2c(c1)OCCO2	TIM10 inh 45 | tim10 confirm inactive
CCN1C(=O)C(=Cc2cccc(OC)c2Oc2ccc([N+](=O)[O-])cc2[N+](=O)[O-])SC1=S	TIM10 inh 44 | tim10 confirm inactive
O=C(O)C1OC(C(=O)O)C(C(=O)O)C1C(=O)O (stereo unspecified)	none (no result: tim10-1 inh, TIM10 inh, SKKanGAS inh, tim23-1 inh, NLRP3 yeast inh)
O=C(Nc1cccc2c1CCCC2)c1ccccc1Cl	none
COC(=O)c1ccc(C)c(NC(=O)C(CCSC)NC(=O)c2cc(OC)c(OC)c(OC)c2)c1 (stereo unspecified)	none
Cn1nc(C(F)(F)F)c(-c2ccc(Br)cc2)c1NC(=O)c1cccnc1	none
O=C1CC(N2CCN(c3ccccn3)CC2)C(=O)N1CC(c1ccccc1)c1ccccc1 (stereo unspecified)	TIM10 inh 42 | tim10 confirm inactive
CC1CN(C(=O)COC(=O)Cc2c(F)cccc2Cl)CC(C)O1 (stereo unspecified)	none (no result: SKKanGAS inh)
Cc1ccc(C(=O)OCC(=O)c2c[nH]c3ccccc23)cc1	none
COc1ccc(-c2cc(C(F)(F)F)nc(N3CCCCCC3)n2)cc1	SKKanGAS inh inconclusive (no result: PfHsp90 yeast 2)
O=C(NNc1c2ccccc2nc2ccccc12)c1cccc(O)c1	none
Oc1ccc(Br)cc1/C=N/n1c(C2CCCCC2)n[nH]c1=S	TIM10 inh 44 | tim10 confirm 56
CCC(C(=O)Nc1cc(C)nn1-c1nc(C)cc(C)n1)c1ccccc1 (stereo unspecified)	TIM10 inh 44 | tim10 confirm inactive
O=C(CC(c1ccccc1)c1cc(Cl)ccc1O)NCCCN1CCOCC1 (stereo unspecified)	none
COc1cc(S(=O)(=O)NCc2ccncc2)ccc1Br	none
c1ccc(-n2nnnc2Sc2ncnc3sc4c(c23)CCCC4)cc1	TIM10 inh 44 | tim10 confirm inactive
CCCOc1ccccc1OCC(=O)Nc1ccc(S(=O)(=O)N2CCCC2)cc1	none
C=CCn1c(=O)/c(=C/c2ccc(F)cc2)s/c1=C(\C#N)c1nnc2n1CCCCC2	TIM10 inh 44 | tim10 confirm 40
Cn1c(SCC(=O)Nc2cc(C(C)(C)C)nn2-c2ccccc2)nc2ccccc21	TIM10 inh 43 | tim10 confirm inactive
Cc1ccc(NC(=O)c2cccc(OC(F)F)c2)c(OC(F)F)c1	none
CN(C)/N=C/c1c(O)ccc2ccccc12	none
